Among the test systems are T-47D breast; BT-549 breast; MDA-MB-435 melanoma; SW-620 colon; MCF7 breast; HCT-116 colon; HCC-2998 colon; KM12 colon.
Holding throughout (assay): NCI-60 one-dose screen, 48 h (100 = growth as untreated, 0 = no growth, -100 = all killed)
What all share (conditions): 10 µM unless noted

This is part of a sample that, as a whole, favours compounds with a hit. Of some 83,000 tested, about 20% had one in any assay.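 In brief: 96-well plates, 48 h treatment, single concentration, percent growth endpoint.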 Values without a mark were called inactive. The source made the active and inactive calls. Rule for the calls: active = growth percent below 10; inactive = the rest.

Take `O=c1[nH]c2ccccc2cc1-c1nnc(Cc2ccccc2)o1`: the growth in the test with T-47D breast was 42.2%; in the test on BT-549 breast it was 48.9%; with MDA-MB-435 melanoma it was 52.9%; with SW-620 colon, 45%; with MCF7 breast, 20.5%; in the test on HCT-116 colon, 7.52% (active). Also, the growth in the test on HCC-2998 colon was 78.9%; with KM12 colon, 77.8%.
In the case of `COc1cc(C(=O)N2CCN(C(=O)c3ccco3)CC2)c(N)cc1OCc1ccccc1`, the growth was 97.1% in the test with T-47D breast; 105% in the test on BT-549 breast; 113% in the test on MDA-MB-435 melanoma; 105% with SW-620 colon; 93.1% in the test with MCF7 breast; 93.3% in the test on HCT-116 colon. Moreover, the figures for the growth in the test on HCC-2998 colon and with KM12 colon were 125% and 103%, respectively.
For the compound `Cc1ccc(Oc2nc3ccccc3cc2-c2nnc(Cn3c(COc4ccccc4)nc4ccccc43)o2)cc1`, the growth with T-47D breast was 48.9%; in the test with BT-549 breast, 14.7%; with MDA-MB-435 melanoma it was 50.8%; with SW-620 colon, 18.1%; in the test on MCF7 breast it was 11.6%; in the test on HCT-116 colon, -2.01% (active). Further, the growth in the test on HCC-2998 colon is 64.5%; in the test with KM12 colon, 16.7%.
Turning to `COc1ccc(/C=C/c2nc(N3CCOCC3)c3nc(Cl)c(Cl)cc3n2)cc1OC`, the growth is 88.2% in the test with T-47D breast; 99.9% in the test on BT-549 breast; 99.8% in the test with MDA-MB-435 melanoma; 109% with SW-620 colon; 111% in the test with MCF7 breast; 89.3% in the test on HCT-116 colon. In addition, the growth with HCC-2998 colon is 103%; in the test with KM12 colon, 93.9%.
Consider `CCn1cc(C(=O)O)c(=O)c2cc(F)c(N3CCN(S(=O)(=O)c4c(C)cc(C)cc4C)CC3)cc21`, for which the growth in the test with T-47D breast is 74.1%; in the test with BT-549 breast, 73.7%; in the test on MDA-MB-435 melanoma, 89.1%; in the test with SW-620 colon it was 95.1%; in the test on MCF7 breast it was 93.7%; in the test with HCT-116 colon, 79.2%. For the same compound, the growth in the test with HCC-2998 colon is 82.5%; with KM12 colon it was 87.2%.
As for `COc1cc2nc(N3CCC[C@@H](NC4=CC(=O)c5ccccc5C4=O)C3)nc(N)c2cc1OC`, the growth in the test with T-47D breast is -40.9% (active); in the test with BT-549 breast, 118%; in the test with MDA-MB-435 melanoma it was 64.7%; in the test on SW-620 colon, -60.6% (active); with MCF7 breast, -63.3% (active); in the test on HCT-116 colon, -83.6% (active). Further, the growth with HCC-2998 colon is 106%; with KM12 colon, -35.2% (active).
Regarding `COc1ccc(/C(=N/O)c2cc(F)c(F)c(OC)c2F)cc1O`, the growth with T-47D breast was 28.4%; in the test on BT-549 breast, 33.5%; with MDA-MB-435 melanoma, -35.7% (active); in the test with SW-620 colon, 15.2%; with MCF7 breast it was 18.7%; in the test with HCT-116 colon, 15.6%. In addition, the figures for the growth in the test on HCC-2998 colon and with KM12 colon were 42.7% and 29.3%, respectively.
In the case of `CN=S(=O)(NC(=O)c1ccc(Cl)cc1Cl)c1ccc(Br)s1` (configuration not stated), the growth in the test on T-47D breast is 95.8%; with BT-549 breast it was 103%; in the test with MDA-MB-435 melanoma, 97.6%; with SW-620 colon it was 98.8%; with MCF7 breast it was 101%; with HCT-116 colon, 102%. Moreover, the growth is 111% in the test on HCC-2998 colon and 110% with KM12 colon.
Turning to `Cc1ccc2c(c1)C(=O)C(c1c(-c3[nH]c(=O)c4ccc(C)cc4c3O)c(O)c3ccccc3c1O)=NC2=O`, the growth with T-47D breast is 11.9%; with BT-549 breast, 32.7%; with MDA-MB-435 melanoma it was 30.7%; in the test with SW-620 colon, 7.11% (active); in the test with MCF7 breast it was 12.3%; in the test on HCT-116 colon it was 12.9%. Moreover, the growth is 62% with HCC-2998 colon and 18.5% with KM12 colon.
Consider `COc1ccc(NC(=O)CSc2nc3ccccc3c(=O)n2Cc2cc(OC)c(OC)c(OC)c2)cc1`, for which the growth was 84% with T-47D breast; 89.1% in the test on BT-549 breast; 101% in the test with MDA-MB-435 melanoma; 104% with SW-620 colon; 93.8% in the test with MCF7 breast; 89.5% with HCT-116 colon. Besides, the figures for the growth in the test with HCC-2998 colon and in the test on KM12 colon were 109% and 97.7%, respectively.
For the compound `CC/C=C\C[C@H]1C/C=C2/C(=O)C(Cl)=C[C@@H]2C/C=C\CCCC(=O)O1`, the growth in the test on T-47D breast was -16.1% (active); in the test with BT-549 breast it was -75% (active); in the test with MDA-MB-435 melanoma it was -74.8% (active); with SW-620 colon, -74.8% (active); in the test with MCF7 breast, -40.4% (active); with HCT-116 colon it was -81% (active). The growth in the test with HCC-2998 colon is -80.2% (active); in the test with KM12 colon it was -74.3% (active).
Take `Cc1cc2c(c(=O)o1)C(c1ccc(OC(=O)N3CCOCC3)cc1)C(C#N)=C(N)O2` (configuration not stated): the growth in the test with T-47D breast is 102%; in the test on BT-549 breast it was 104%; in the test on MDA-MB-435 melanoma, 105%; in the test with SW-620 colon, 108%; in the test on MCF7 breast, 98%; in the test on HCT-116 colon, 104%. Further, the growth in the test on HCC-2998 colon was 99.4%; in the test on KM12 colon it was 105%.
In the case of `O=C(/C=C/CN1CCCCC1)Nc1cc2c(Nc3ccc(F)c(Cl)c3F)ncnc2cc1OCCOC(F)F`, the growth in the test on T-47D breast is -1.83% (active); with BT-549 breast it was 18.3%; in the test on MDA-MB-435 melanoma, 8.14% (active); in the test with SW-620 colon, 10.3%; in the test on MCF7 breast, 17.6%; in the test on HCT-116 colon, 6.6% (active). Also, the growth is 40.6% with HCC-2998 colon and 36.5% in the test on KM12 colon.
`O=c1[nH]c(CN2CCN(c3ccccc3F)CC2)nc2sc3c(c12)CCC3`: the growth is 99.1% in the test on T-47D breast; 98.8% in the test with BT-549 breast; 118% in the test with MDA-MB-435 melanoma; 105% in the test on SW-620 colon; 107% in the test on MCF7 breast; 105% in the test with HCT-116 colon. Moreover, the growth in the test with HCC-2998 colon is 117%; with KM12 colon, 106%.

The values are drawn from PubChem BioAssay (NCI).
